Giardia killer: kills Giardia lamblia; Giardia lamblia trophozoite viability; activity change, % at 7.66 µM, hits read low; 340,000 tested, 0.15% active; in the data active means activity change below about -80%; inconclusive means between about -30% and that limit;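 further: parasites exposed to compound for two days anaerobically before the ATP read; on the % scale 0 is the no-effect control and ±100 the full control effect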
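Trophozoites 100 cells/well + cpd; 48 hrs, 37 deg C, anaerobic. ATPLite 1-Step added, 15-30 min RT, luminescence read (ATP-based viability).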
IL1B secr inh: inflammasome signaling inhibition, IL-1 beta readout. THP-1 LPS/ATP IL-1B secretion, AlphaLISA, 16 h; active compounds read low. 360,000 tested, 4.7% active. AID 743279. activity change, % at 57.5 µM; in the data active means activity change below about -50%; inconclusive means mostly about -30% to -49%; further: on the % scale 0 is the no-effect control and ±100 the full control effect
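Secreted IL-1B measured by AlphaLISA bead assay after 16 h compound exposure of THP-1 cells; compounds (final up to 57.5 uM) added 1 h before LPS (250 ng/mL) and ATP (1.25 mM) stimulation; lower signal means less secretion.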
Vif-A3G inh: Vif-A3G binding inhibition. Q9HC16. HeLa A3G-eYFP + Vif (tagged APOBEC3G with the HIV-1 protein that degrades it), YFP fluorescence, overnight. Potency, µM (series often up to 46.1 µM), without a hit: top-dose activity, negative = active, most hits filed as inhibitors. 410,000 tested, 0.076% active. AID 602310; further: potency means the concentration at half of the fitted maximal effect; on the % scale 0 is the no-effect control and ±100 the full control effect; nearly all actives have a fitted effect of over 60% in size
Target sequence (Q9HC16 whole entry, looked up): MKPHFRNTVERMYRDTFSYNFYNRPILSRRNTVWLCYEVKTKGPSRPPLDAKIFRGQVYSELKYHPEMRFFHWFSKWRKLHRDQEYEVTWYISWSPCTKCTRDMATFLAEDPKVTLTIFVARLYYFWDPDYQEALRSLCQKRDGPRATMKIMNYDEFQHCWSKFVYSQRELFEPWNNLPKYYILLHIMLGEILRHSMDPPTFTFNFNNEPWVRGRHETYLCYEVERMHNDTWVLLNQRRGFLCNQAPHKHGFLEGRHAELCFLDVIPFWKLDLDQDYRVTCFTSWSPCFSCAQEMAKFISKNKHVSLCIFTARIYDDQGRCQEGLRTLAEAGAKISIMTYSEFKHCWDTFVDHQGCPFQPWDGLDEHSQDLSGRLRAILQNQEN
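HeLa cells stably expressing Vif and C-terminally eYFP-tagged A3G, seeded overnight at 37 deg C, then exposed to compound by pintool overnight at 37 deg C. Rise in yellow fluorescence (Ex 488/Em 500-530, Acumen) marks blocked Vif-driven A3G degradation.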
Vif-APOBEC3F blk: inhibitors of Vif-A3F interaction; AID 602313; Potency, µM (highest dose often 46.1 µM), for inactives: at the highest dose activity, negative = active; 390,000 tested, 0.2% active; HeLa A3F-eYFP + Vif (tagged APOBEC3F with the HIV-1 protein that degrades it), YFP fluorescence increase; further: potency means the concentration at half of the fitted maximal effect; % of control where 0% means no effect; nearly all actives have a fitted effect of over 65% in size
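Fluorescence increase (Ex 488/Em 500-530) after overnight compound treatment at 37 deg C flags inhibition of Vif-driven A3F-eYFP loss in stable HeLa A3F-eYFP/Vif cells seeded overnight beforehand.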
MCF10A rereplic: DNA re-replication induction in MCF 10a cells | MCF 10A DNA re-replication, Hoechst nuclear intensity, 48 h | AID 624296 | 350,000 tested, 2.9% active | Potency, µM (doses to about 46.1 µM), without a hit: at the top dose activity, positive = re-replication, most hits filed as activators; further: potency means the concentration at half of the fitted maximal effect; % of control where 0% means no effect; nearly all actives have a fitted effect of over 50% in size
SW480 rerep: DNA re-replication induction in SW480 cells; SW480 DNA re-replication, Hoechst DNA content imaging, 48 h; AID 624297; Potency, µM (doses to about 46.1 µM), inactives show at the top dose re-replication activation, actives largely listed as activators; 340,000 tested, 1.8% active; further: potency means the concentration at half of the fitted maximal effect; % of control where 0% means no effect; nearly all actives have a fitted effect of over 55% in size
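Compounds, transferred as 23 nL by pin tool, were incubated with cells for 48 hr; DNA content per nucleus was then quantified by Hoechst staining and fluorescence plate imaging.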
* marks the source's active call; other numbers are inactive results. Most compounds without a hit are left out; they make up all but 6.9% or so of the library. Unless noted, the call rests on the fitted dose curve; in most records, active means well fitted curve in the direction sought with a large enough effect; inconclusive means small, poorly fitted or top-dose-only effect, or another doubt; inactive means no such curve, though single readings can be large; an effect the other way counts as inactive or inconclusive.

CC(=O)c1cccc(NC(=O)C(CC(C)C)NS(=O)(=O)c2ccc3c(c2)CCN3C(C)=O)c1 (configuration not stated) was read as Vif-A3G inh 2.8% and Vif-APOBEC3F blk -1.1%.
Screening CC(=O)Oc1c(C)c(=O)n(C)c2ccccc12 returned Giardia killer -30.0, IL1B secr inh -89.1*, Vif-A3G inh -0.2%, Vif-APOBEC3F blk 1.5%, MCF10A rereplic inconclusive and SW480 rerep -4.8%.
Screening O=c1oc2ccccc2cc1-c1csc(Nc2nc3ccc(F)cc3s2)n1 returned MCF10A rereplic 1.8% and SW480 rerep -1.1%.
For O=C(c1ccco1)N1N=C(c2ccco2)CC1c1ccc(Cl)cc1Cl (configuration not stated) the results were Giardia killer -0.8, IL1B secr inh 2.2, Vif-A3G inh -2.0%, Vif-APOBEC3F blk -28.1%, MCF10A rereplic 23.1µM* and SW480 rerep inconclusive.
Cc1cc2cc(C=C(C#N)C#N)c(Cl)nc2cc1C was read as Giardia killer -15.7, IL1B secr inh -100.5*, Vif-A3G inh inconclusive, Vif-APOBEC3F blk inconclusive, MCF10A rereplic 18.4µM* and SW480 rerep inconclusive.
`COc1ccc(-c2noc(C3CCCN(C(=O)Nc4ccccc4F)C3)n2)cc1` (configuration not stated) gave Giardia killer 4.5, IL1B secr inh 0.7, Vif-A3G inh 1.7%, Vif-APOBEC3F blk 8.0%, MCF10A rereplic 1.1% and SW480 rerep 19.6%.
For O=C(NCCCN1CCN(c2ccc(F)cc2)CC1)c1cc2c(Cl)nc3ccccc3c2s1 the results were Vif-A3G inh -3.2% and Vif-APOBEC3F blk 6.5%.
Screening COc1ccc(C(=O)N2CC(=O)Nc3ccc(C)cc3C2c2ccc(F)cc2)c(OC)c1 (configuration not stated) returned Vif-A3G inh -3.1% and Vif-APOBEC3F blk 3.9%.
Screening COc1ccc(Cl)cc1-c1cc(C(=O)Nc2ccc(F)cc2)[nH]n1 returned IL1B secr inh 0.0 and Vif-A3G inh -3.9%.
For COc1ccc(CCNC(=O)C(=O)NCC2CCCN2S(=O)(=O)c2ccccc2)cc1 (configuration not stated) the results were Giardia killer 11.9, IL1B secr inh -30.0, Vif-A3G inh -7.7%, Vif-APOBEC3F blk 0.0%, MCF10A rereplic inconclusive and SW480 rerep 4.61µM*.
Screening Cc1ccc(C)c(N2CCN(Cc3csc(C)c3)CC2)c1 returned Vif-A3G inh 3.1% and Vif-APOBEC3F blk -16.2%.
COc1ccccc1C(=O)NC(=O)Nc1cccc(Cl)c1 was read as Giardia killer -10.6, IL1B secr inh -3.0, Vif-A3G inh -1.0%, Vif-APOBEC3F blk 0.3%, MCF10A rereplic 1.4% and SW480 rerep -10.4%.
CCc1ccc2[nH]c3nc(SCC(=O)NNC(=O)c4ccc(C(C)(C)C)cc4)nnc3c2c1 was read as Giardia killer 5.9, IL1B secr inh -59.1*, Vif-A3G inh -0.1%, Vif-APOBEC3F blk -0.8%, MCF10A rereplic 2.31µM* and SW480 rerep 5.8µM*.
Cc1ccc(N/C(N)=N/c2nc(C)cc(N3CCCCC3)n2)c(C)c1 was read as Giardia killer 7.1, IL1B secr inh -103.0*, Vif-A3G inh 1.2%, Vif-APOBEC3F blk 7.7%, MCF10A rereplic 18.4µM* and SW480 rerep inconclusive.
For CCOC(=O)CCc1c(C)nc2cc(-c3ccc(F)cc3)[nH]n2c1=O the results were Giardia killer -4.2, IL1B secr inh -74.4*, Vif-A3G inh 0.1%, Vif-APOBEC3F blk -12.0%, MCF10A rereplic -0.8% and SW480 rerep -1.5%.
`COc1ccc(C(CCNCc2ccc(N(C)C)cc2)C(C)C)cc1` (configuration not stated) gave Giardia killer -1.0, IL1B secr inh -100.3*, Vif-A3G inh -0.3%, Vif-APOBEC3F blk -12.5%, MCF10A rereplic inconclusive and SW480 rerep inconclusive.
Screening CCOc1cc(NC(=O)c2ccco2)c(OCC)cc1NC(=O)COc1ccccc1C returned Giardia killer 20.1, IL1B secr inh -9.9, Vif-A3G inh -0.3%, Vif-APOBEC3F blk -0.2%, MCF10A rereplic 2.06µM* and SW480 rerep 10.2%.
Cc1nnsc1C(=O)Nc1ccc(S(=O)(=O)N2CCC(C)CC2)cc1 was read as Giardia killer -7.9, IL1B secr inh -54.5*, Vif-A3G inh -2.3%, Vif-APOBEC3F blk 1.6%, MCF10A rereplic 17.6% and SW480 rerep 4.0%.
Cc1ccc(CNC(=O)CN2C(=O)COc3ccccc32)cc1 was read as Vif-A3G inh -0.7% and Vif-APOBEC3F blk 9.0%.
For COc1ccc(/C=C/C(=O)c2ccncc2)c2ccccc12 the results were Giardia killer -8.8, IL1B secr inh -29.4, Vif-A3G inh -15.2%, Vif-APOBEC3F blk -21.2%, MCF10A rereplic 11.6µM* and SW480 rerep inconclusive.
For COc1ccc(-n2nc([N+](=O)[O-])c(=NCCc3ccc(OC)c(OC)c3)n2O)cc1 the results were Giardia killer -94.3*, IL1B secr inh inconclusive, Vif-A3G inh 0.6%, Vif-APOBEC3F blk -3.4%, MCF10A rereplic 2.5% and SW480 rerep 2.7%.
For CCn1c(C)cc(/C=C2/NC(=O)N(c3ccccc3)C2=O)c1C the results were Giardia killer -13.1, IL1B secr inh -10.4, Vif-A3G inh -10.4%, Vif-APOBEC3F blk -3.2%, MCF10A rereplic 0.7% and SW480 rerep -5.2%.
Screening CCN(CC)c1ccc2cc(S(=O)(=O)c3ccc(C)cc3)c(=O)oc2c1 returned Giardia killer -22.9, IL1B secr inh -3.7, Vif-A3G inh -0.8%, Vif-APOBEC3F blk -3.1%, MCF10A rereplic 2.59µM* and SW480 rerep 3.26µM*.
For Cc1cccc(NC(=S)NCC(C)CSc2ccc(Cl)cc2)c1 (configuration not stated) the results were Giardia killer -23.6, IL1B secr inh -9.4, Vif-A3G inh -10.3%, Vif-APOBEC3F blk -29.9%, MCF10A rereplic 18.4µM* and SW480 rerep inconclusive.
Cc1cc(C)cc(NC(=O)NCCn2nnc3cc(S(=O)(=O)N(C)C)ccc32)c1 was read as Vif-A3G inh 5.3% and Vif-APOBEC3F blk 0.0%.
`Cc1ccc(NC(=O)Cn2c(=O)oc3cc(S(=O)(=O)N4CCC(C)CC4)ccc32)cc1C` gave Giardia killer 5.7, IL1B secr inh 19.5, Vif-A3G inh inconclusive, Vif-APOBEC3F blk -25.6%, MCF10A rereplic 20.6µM* and SW480 rerep inconclusive.
CC(C)C(=O)Nc1nnc(SCc2cc(=O)n3ccccc3n2)s1 was read as Vif-A3G inh -3.7% and Vif-APOBEC3F blk 7.9%.

High-throughput results: PubChem, National Center for Advancing Translational Sciences (NCATS)
